Experimental data published in the supplement of paper PMC6555819.

These sequences were tested on PPARg DBDmut:RXRa IVT, anti-PPARg (DBD mutation: PPARg1 K132A/R137A, NR concentration 270 nM, RXRa partner concentration 90 nM) (assay: PBM binding z-score (relative to random genomic background probes); higher = stronger binding; sequences stand for … in GC…GCGATTGACAGCGTAGAATGAAGG).
Summary of the method: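 Ligand-free nuclear receptor dimers were bound for 1 h to custom Agilent 4×180K protein-binding microarrays. Detection used antibodies against each partner (one per run). Binding z-scores rest on regression-normalized fluorescence, with random background probes as the reference.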
In the case of CGTCCAAGGTCATAGGAGATCAGTGAAGACAGAT, the PBM binding z-score is reported as 1.2.
CCTTACGGGTCAAGGCTATAGCACGGGTGGTACG gave a PBM binding z-score of -0.373.
CGAACGAGGGCATGAGTTGATAGCAAATGCCGAT was tested, and the PBM binding z-score was -0.334.
CCAGACAGGTGAGAAGGTAACTCCGCCTCGATTA was tested, and the PBM binding z-score was -0.414.
For TCTACTAGTTGATTAGGGCAACCGAAACAGCGGA, the PBM binding z-score was -0.0224.
GAGACAGGGTCAAGGCCAGAGTACGCGTATTGAT gave a PBM binding z-score of 0.251.
In the case of TCTAGTTGGTCACGGAGGTCACTCACGACGGGTA, the PBM binding z-score is reported as 0.646.
CTCGAAAGGTCGGTTGAGGTGTGTATACGGATAA gave a PBM binding z-score of 0.177.
CCTACTGGGCCATTCAGAGTTCATTGATCATATG gave a PBM binding z-score of -0.222.
CAGCCTAGGTTAGGGCCAGTATAGGAGGAACGTT was tested, and the PBM binding z-score was -1.05.
For GCGACTGGGGCCAAGCAGGTTACCATAAGGTTGG, the PBM binding z-score was -0.943.
Sequence CGAACGAGGGCATGAGTTGATGGCAAATGCCGAT has a PBM binding z-score of -0.341.
In the case of GGAACGATGGCAAGTTGATAGCAGAGTTTGATGG, the PBM binding z-score is reported as -1.07.
CGTCCAAGGTCAAAGGTCAGTCAAGAGATGACGG was tested, and the PBM binding z-score was 0.706.
CGTCCAAGGTCAAAGGTCAGTGCAGAGATGACGG showed a PBM binding z-score of 1.33.
CCTTCTGGGCCAAAGGTCATTGATTCCAATGCTC gave a PBM binding z-score of 0.508.
Work on TTTTGTAGATCAAGCAGGTTAAGAAAGCCTGAGT yielded a PBM binding z-score of 1.82.
AAGACAGGGTCATCGTAGGCCAGAGTACGCACAG showed a PBM binding z-score of 0.884.
Work on GCTAGCAGGCCATTTAGGTCACTCAATGACGGGC yielded a PBM binding z-score of -0.196.
Work on AATACAGGGTCACTAGGCCAGAGTTGGTACGAAT yielded a PBM binding z-score of 1.25.
TCATATAGGTAATACAGGTGAAAGTGGGCATCTA was tested, and the PBM binding z-score was 0.893.
CGAACTAGGTCTAGGACAGTGAATCTCCGCACGC gave a PBM binding z-score of -0.66.
For GCATATAGGTAATACCAGGTGAAAGTCCGATTGT, the PBM binding z-score was 0.784.
Work on TCAGAAAGGTGAAGGTAACTCAGGTACGCAGTCG yielded a PBM binding z-score of 0.125.
GGAACGAGGGCATACGAGTTGATAGCATGGCGAT gave a PBM binding z-score of 0.174.
For AGAATGAGGTTACCGAAGATCAGGGAAACGCTTG, the PBM binding z-score was 0.906.
Work on CCGACTGGGGCAGAAAGGTAACCATACCATCCGG yielded a PBM binding z-score of -0.318.
Work on AGTCACAGTTCACTAGGTAACGTAAGATTCAGCT yielded a PBM binding z-score of 1.36.
Work on GATCGGAGGACAAGGTCAGAGCTTTGTCCGTAGA yielded a PBM binding z-score of -0.747.
With CTCGAAAGGTCGGTTGAGGCGAGTATACGGATAA the PBM binding z-score was 0.246.
ACAGACAGGTGTTGAAGGTAACTCAGGCTATCAT gave a PBM binding z-score of -0.275.
GTACCAAGGTGAATAGGTCATTGATGAGTAGGCG gave a PBM binding z-score of 0.503.
Sequence AGAATAAGGTTATTAAGATCAGGGAATTGCGGTC has a PBM binding z-score of 1.52.
Sequence ATTTCTAGGTAAAGATAGTTCAGTGAATGCAAAT has a PBM binding z-score of 1.56.
Sequence CGAACTAGGTCAAGGACTGTGAATCTCCGCACGC has a PBM binding z-score of 0.764.
Sequence TCTTGTAGATCAACAGGAGGTTAAGAATGATCGA has a PBM binding z-score of 0.795.
With CGTCCAAGGTCAATGCTTGGTCAGTGAAAGCATT the PBM binding z-score was -0.682.
For CCTATTAGTCGACCATAAGGGCAACCGAAGCTCG, the PBM binding z-score was 0.93.
Sequence TATACAGGGTCAAAGGCGAGAGTACGAATGTCGA has a PBM binding z-score of 2.38.
Sequence TCTTGTAGATCAATAGAGGTTAAGGAAGTGCGCT has a PBM binding z-score of 0.906.
